PubChem BioAssay (NCI)
The panel holds about 83,000 compounds, 20% with a hit somewhere; the sample as a whole holds those more often.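 Cells were grown in 96-well plates and exposed to the test compound at a single concentration for 48 hours; results are reported as percent growth, with values below 10 considered active.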 Activity calls are given as the source filed them.

How the values were obtained:
Assay in all cases: NCI-60 one-dose screen, 48 h (100 = growth as untreated, 0 = no growth, -100 = all killed)
Details in all cases: 10 µM unless noted
SR leukemia = tested on: SR leukemia
RPMI-8226 leukemia = tested on: RPMI-8226 leukemia
OVCAR-8 ovarian = tested on: OVCAR-8 ovarian
OVCAR-4 ovarian = tested on: OVCAR-4 ovarian
SK-OV-3 ovarian = tested on: SK-OV-3 ovarian
IGROV1 ovarian = tested on: IGROV1 ovarian
OVCAR-3 ovarian = tested on: OVCAR-3 ovarian
NCI/ADR-RES ovarian = tested on: NCI/ADR-RES ovarian
T-47D breast = tested on: T-47D breast
BT-549 breast = tested on: BT-549 breast
MDA-MB-435 melanoma = tested on: MDA-MB-435 melanoma
SW-620 colon = tested on: SW-620 colon
MCF7 breast = tested on: MCF7 breast
HCT-116 colon = tested on: HCT-116 colon
HCC-2998 colon = tested on: HCC-2998 colon
KM12 colon = tested on: KM12 colon
HS 578T breast = tested on: HS 578T breast
OVCAR-5 ovarian = tested on: OVCAR-5 ovarian

Measured: growth

N/C(=N\C(N)=N\c1nc2ccccc2s1)c1ccnc(Cl)c1
active: OVCAR-3 ovarian 4.62% | MDA-MB-435 melanoma -34.9%
inactive: SR leukemia 18.9% | RPMI-8226 leukemia 15.2% | OVCAR-8 ovarian 39.5% | OVCAR-4 ovarian 79.1% | SK-OV-3 ovarian 48.5% | IGROV1 ovarian 37.2% | NCI/ADR-RES ovarian 18.3% | T-47D breast 60.8% | BT-549 breast 38% | SW-620 colon 16.8% | MCF7 breast 31.5% | HCT-116 colon 31.7% | HCC-2998 colon 62.7% | KM12 colon 32%

C[C@@H]1C[C@@H]([C@@H](CC2CC(=O)NC(=O)C2)OC(=O)CC(=O)c2ccccc2)C(=O)[C@@H](C)C1
active: SK-OV-3 ovarian -3.27% | IGROV1 ovarian -10.4% | T-47D breast -2.63% | HCT-116 colon 5.68%
inactive: SR leukemia 31.1% | RPMI-8226 leukemia 17.4% | OVCAR-8 ovarian 12.5% | OVCAR-4 ovarian 20.2% | OVCAR-3 ovarian 19.4% | HS 578T breast 19.4% | NCI/ADR-RES ovarian 10.3% | BT-549 breast 14.6% | MDA-MB-435 melanoma 11.6% | SW-620 colon 15.1% | MCF7 breast 14.7% | KM12 colon 12%

COc1ccc(OC)c(CCn2cncc2-c2c[nH]c3cc(Br)ccc23)c1
active: T-47D breast 6.48%
inactive: SR leukemia 13.6% | RPMI-8226 leukemia 16.7% | OVCAR-8 ovarian 24.7% | OVCAR-4 ovarian 21.6% | SK-OV-3 ovarian 38.8% | IGROV1 ovarian 47.9% | OVCAR-3 ovarian 32.7% | HS 578T breast 59.8% | NCI/ADR-RES ovarian 19.4% | BT-549 breast 14.1% | MDA-MB-435 melanoma 11.8% | SW-620 colon 33.7% | MCF7 breast 17.2% | HCT-116 colon 23.6% | HCC-2998 colon 69.6% | KM12 colon 41.7%

COc1cc(/C=C2\CN(C)CC3=C2Nc2nc(SC)[nH]c(=O)c2C3c2cc(OC)c(OC)c(OC)c2)cc(OC)c1OC (centres undefined)
inactive: OVCAR-4 ovarian 75.9% | SK-OV-3 ovarian 87.9% | IGROV1 ovarian 30.8% | OVCAR-3 ovarian 15.7% | HS 578T breast 36.3% | T-47D breast 85.4% | BT-549 breast 54.9% | SW-620 colon 11.7% | MCF7 breast 33.5% | HCC-2998 colon 49.9% | KM12 colon 37.2%
active: SR leukemia -2.83% | RPMI-8226 leukemia 8.36% | OVCAR-8 ovarian 1.09% | NCI/ADR-RES ovarian -7.05% | MDA-MB-435 melanoma 2.77% | HCT-116 colon -46.3%

O=c1ncc(-c2ccc(C(F)(F)F)cc2)c(NC2CCCCCC2)[nH]1
active: RPMI-8226 leukemia 5% | OVCAR-3 ovarian -2.84%
inactive: SR leukemia 69% | OVCAR-5 ovarian 91.3% | OVCAR-4 ovarian 53.5% | SK-OV-3 ovarian 83.9% | IGROV1 ovarian 51% | HS 578T breast 68.6% | NCI/ADR-RES ovarian 102% | T-47D breast 32.5% | BT-549 breast 72.7% | MDA-MB-435 melanoma 45.3% | SW-620 colon 46.5% | MCF7 breast 40.4% | HCT-116 colon 39.1% | HCC-2998 colon 98.1% | KM12 colon 33.4%

Cc1[nH]c(=O)[nH]c(=O)c1CCSSCCc1c(C)[nH]c(=O)[nH]c1=O
inactive: SR leukemia 79.6% | RPMI-8226 leukemia 104% | OVCAR-8 ovarian 107% | OVCAR-4 ovarian 117% | SK-OV-3 ovarian 103% | IGROV1 ovarian 99.8% | OVCAR-3 ovarian 117% | HS 578T breast 142% | NCI/ADR-RES ovarian 104% | T-47D breast 96.6% | BT-549 breast 105% | MDA-MB-435 melanoma 103% | SW-620 colon 108% | MCF7 breast 87.2% | HCT-116 colon 101% | HCC-2998 colon 102% | KM12 colon 101%

C[C@]12CCC(=O)C=C1CC[C@H]1[C@@H]3C[C@@H](O)[C@](O)(C(=O)CO)[C@@]3(C)C[C@H](O)[C@@]12F
inactive: SR leukemia 96.3% | RPMI-8226 leukemia 67.1% | OVCAR-8 ovarian 92.8% | OVCAR-4 ovarian 95.7% | SK-OV-3 ovarian 72.4% | IGROV1 ovarian 97.6% | OVCAR-3 ovarian 105% | HS 578T breast 115% | NCI/ADR-RES ovarian 95.4% | T-47D breast 103% | MDA-MB-435 melanoma 99.7% | SW-620 colon 95.5% | MCF7 breast 86.1% | HCT-116 colon 90.6% | KM12 colon 102%

Cc1ccc(C(NC(=O)c2ccccc2)c2ccc3cccnc3c2O)cc1 (centres undefined)
inactive: SR leukemia 11% | RPMI-8226 leukemia 14.9% | OVCAR-5 ovarian 44.8% | OVCAR-4 ovarian 19.8% | SK-OV-3 ovarian 19.3% | IGROV1 ovarian 17.1% | OVCAR-3 ovarian 31.5% | HS 578T breast 69.5% | NCI/ADR-RES ovarian 14% | T-47D breast 25.1% | MDA-MB-435 melanoma 30% | SW-620 colon 31.3% | MCF7 breast 24.8% | HCT-116 colon 22.8% | HCC-2998 colon 30.7% | KM12 colon 26.5%

O=C(O)CCNS(=O)(=O)c1ccc(-c2ccccc2)cc1
active: HS 578T breast 9.34%
inactive: SR leukemia 88.9% | RPMI-8226 leukemia 69% | OVCAR-8 ovarian 97.7% | OVCAR-4 ovarian 101% | SK-OV-3 ovarian 107% | OVCAR-3 ovarian 114% | NCI/ADR-RES ovarian 108% | T-47D breast 108% | MDA-MB-435 melanoma 102% | SW-620 colon 95.4% | MCF7 breast 106% | HCT-116 colon 108% | HCC-2998 colon 111% | KM12 colon 117%

Cn1ccnc1C(=O)/C=C/c1ccc(C(=O)Nc2nc3ccccc3[nH]2)cc1
inactive: SR leukemia 11.2% | RPMI-8226 leukemia 10.7% | OVCAR-5 ovarian 59.9% | OVCAR-4 ovarian 36.7% | SK-OV-3 ovarian 77.2% | IGROV1 ovarian 36% | HS 578T breast 40.2% | NCI/ADR-RES ovarian 24.6% | T-47D breast 49.6% | MDA-MB-435 melanoma 18.8% | MCF7 breast 19.5% | HCT-116 colon 23.1% | HCC-2998 colon 45.4% | KM12 colon 14.4%
active: OVCAR-3 ovarian 7.54% | BT-549 breast 5.05% | SW-620 colon 5.35%

CCSc1ncc(Br)c(Sc2nc(N)nc3nc[nH]c23)n1
inactive: SR leukemia 19.4% | RPMI-8226 leukemia 26.1% | OVCAR-5 ovarian 72.3% | OVCAR-4 ovarian 58.4% | SK-OV-3 ovarian 18.5% | IGROV1 ovarian 89.4% | OVCAR-3 ovarian 75.2% | HS 578T breast 89.9% | NCI/ADR-RES ovarian 33.4% | T-47D breast 29.9% | BT-549 breast 65.3% | MDA-MB-435 melanoma 37.7% | SW-620 colon 91.4% | MCF7 breast 47% | HCT-116 colon 36.8% | HCC-2998 colon 41.4%

CCCCc1n(Cc2ccc3ccccc3c2)cc[n+]1Cc1ccc2ccccc2c1
inactive: NCI/ADR-RES ovarian 87.9%
active: SR leukemia -44.1% | RPMI-8226 leukemia -39.9% | OVCAR-8 ovarian -35.8% | OVCAR-4 ovarian 9.46% | SK-OV-3 ovarian -3.39% | IGROV1 ovarian -57.9% | OVCAR-3 ovarian -80.1% | T-47D breast -1.14% | BT-549 breast -76.4% | MDA-MB-435 melanoma -77.5% | SW-620 colon 1.48% | MCF7 breast -42.3% | HCT-116 colon -97.2% | HCC-2998 colon -5.21% | KM12 colon -82.5%

O=C1/C(=C/c2ccccc2O)C(=S)SN1Cc1ccco1
inactive: RPMI-8226 leukemia 66.8% | OVCAR-5 ovarian 102% | OVCAR-4 ovarian 105% | SK-OV-3 ovarian 98.8% | IGROV1 ovarian 93.4% | OVCAR-3 ovarian 111% | HS 578T breast 104% | NCI/ADR-RES ovarian 110% | T-47D breast 54.2% | BT-549 breast 93.5% | MDA-MB-435 melanoma 56.4% | SW-620 colon 108% | MCF7 breast 15.7% | HCT-116 colon 87.1% | HCC-2998 colon 108% | KM12 colon 69.5%
active: SR leukemia -9.87%

N=C1c2nc3n(c2C(=O)c2nc4n(c21)CCCCC4)CCCCC3
inactive: SR leukemia 91.8% | RPMI-8226 leukemia 99.1% | OVCAR-5 ovarian 123% | OVCAR-4 ovarian 93.2% | SK-OV-3 ovarian 107% | IGROV1 ovarian 130% | OVCAR-3 ovarian 111% | HS 578T breast 112% | NCI/ADR-RES ovarian 110% | T-47D breast 116% | BT-549 breast 110% | MDA-MB-435 melanoma 111% | SW-620 colon 105% | MCF7 breast 94.5% | HCT-116 colon 107% | HCC-2998 colon 112% | KM12 colon 106%

COc1cc(/C=C/c2cc(/C=C/c3ccc(O)c(OC)c3)n(C(=O)c3ccc(Cl)cc3)n2)ccc1O
inactive: OVCAR-8 ovarian 29.1% | OVCAR-4 ovarian 36.5% | IGROV1 ovarian 34% | HS 578T breast 10.1% | NCI/ADR-RES ovarian 21.9% | T-47D breast 11.2% | SW-620 colon 16.4% | MCF7 breast 20.1% | HCC-2998 colon 52% | KM12 colon 10.8%
active: SR leukemia 3.07% | RPMI-8226 leukemia -16.1% | OVCAR-3 ovarian 7.65% | MDA-MB-435 melanoma -45.2% | HCT-116 colon 0.953%

O=C(Nc1nc(-c2ccc(Cl)cc2)cs1)c1cc(-c2ccc(Br)cc2)nc2ccc(Cl)cc12
inactive: SR leukemia 15.4% | RPMI-8226 leukemia 16.1% | OVCAR-5 ovarian 106% | OVCAR-4 ovarian 47.3% | SK-OV-3 ovarian 86.6% | IGROV1 ovarian 30.8% | OVCAR-3 ovarian 10% | HS 578T breast 49.4% | T-47D breast 53% | SW-620 colon 34.9% | MCF7 breast 16.4% | HCC-2998 colon 109% | KM12 colon 24.8%
active: NCI/ADR-RES ovarian 8.07% | BT-549 breast -15.9% | MDA-MB-435 melanoma -21.6% | HCT-116 colon 5.84%

O=[N+]([O-])c1cc([N+](=O)[O-])c(N2CCCC2)cc1NN=C(c1ccc(O)cc1)c1ccc(O)cc1
inactive: SR leukemia 77.1% | RPMI-8226 leukemia 82.2% | OVCAR-4 ovarian 81.6% | SK-OV-3 ovarian 39.9% | OVCAR-3 ovarian 89.8% | HS 578T breast 137% | NCI/ADR-RES ovarian 33.6% | BT-549 breast 86.6% | MDA-MB-435 melanoma 76.1% | SW-620 colon 107% | KM12 colon 85.7%
active: OVCAR-8 ovarian -45.4% | T-47D breast -7.05% | MCF7 breast 9.54% | HCT-116 colon 8% | HCC-2998 colon 4.45%

NS(=O)(=O)N(c1cc(C(F)(F)F)cc(C(F)(F)F)c1)C1CCN(Cc2ccc(C(F)(F)F)cc2)CC1
active: SR leukemia -6.79% | SK-OV-3 ovarian 4.55% | MDA-MB-435 melanoma -60.4% | MCF7 breast 9.31% | HCT-116 colon 2.21% | HCC-2998 colon 3.6%
inactive: RPMI-8226 leukemia 31.7% | OVCAR-5 ovarian 38.6% | OVCAR-4 ovarian 31.6% | IGROV1 ovarian 21.7% | OVCAR-3 ovarian 15% | HS 578T breast 25.2% | NCI/ADR-RES ovarian 58.2% | T-47D breast 29.5% | BT-549 breast 37.4% | SW-620 colon 19.9% | KM12 colon 12.9%
